Laboratory results from the supplement of paper PMC12340641.
Structures can show the parent of a compound that is named as a salt. ± gives the standard deviation of the averaged measurements.

target: IKZF1 (dCK*-IKZF1 fusion in HEK293FT) (UniProt Q13422); assay: inhibition of IKZF1 HTRF signal (DMSO = 0%, pomalidomide 10 uM = 100%); higher = lower IKZF1 protein level; settings: compound concentration: 5 uM, overnight (~20 h)
How it was run: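 For percent inhibition of IKZF1 signal, each plate was normalised to vehicle and to a reference degrader. Cells were HEK293FT stably expressing an IKZF1 fusion, plated at 2000/well in 384-well format and treated overnight at 37 °C with 5 μM compound, one well each. Lysates were probed overnight with a commercial HTRF total-IKZF1 antibody kit, with the 665/620 nm ratio background-subtracted and vehicle and degrader fixed at 0% and 100%.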

Sequence of IKZF1 (dCK*-IKZF1 fusion in HEK293FT) (Q13422 whole entry, looked up, the tested form may be a part): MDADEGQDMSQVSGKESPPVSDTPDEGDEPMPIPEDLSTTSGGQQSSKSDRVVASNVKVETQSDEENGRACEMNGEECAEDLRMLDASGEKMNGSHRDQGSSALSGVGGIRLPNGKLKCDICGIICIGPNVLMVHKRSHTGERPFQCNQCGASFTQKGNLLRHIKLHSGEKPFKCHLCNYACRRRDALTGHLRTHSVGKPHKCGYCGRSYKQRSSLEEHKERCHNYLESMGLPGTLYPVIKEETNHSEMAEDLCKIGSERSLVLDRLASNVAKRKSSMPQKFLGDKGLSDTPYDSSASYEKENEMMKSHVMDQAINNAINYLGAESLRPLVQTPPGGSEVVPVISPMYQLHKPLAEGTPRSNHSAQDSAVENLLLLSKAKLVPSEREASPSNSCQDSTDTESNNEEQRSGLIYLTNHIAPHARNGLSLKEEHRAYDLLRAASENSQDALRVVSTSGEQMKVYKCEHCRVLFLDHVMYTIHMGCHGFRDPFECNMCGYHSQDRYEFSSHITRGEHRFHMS

Structure (SMILES)	inhibition of IKZF1 HTRF signal [%]
C[n+]1c2cc(N)ccc2cc2ccc(N)cc21	69.3
Nc1nc(N)c2nc(-c3ccccc3)c(N)nc2n1	3.18
CN1CCCC(CC2c3ccccc3Sc3ccccc32)C1 (stereo not given) [metixene]	-23.4
O=C(/C=C/c1ccc(O)c(O)c1)c1ccc(O)cc1O [Butein]	8.77
O=C(CSc1nnc2c(n1)[nH]c1ccccc12)Nc1ccc(Cl)cn1	4.2
CCCCCCCCCCCCCCCC[N+](C)(C)CCN(Cc1ccc(OC)cc1)c1ncccn1 [thonzonium bromide]	21
CCCCCCCCCCCC1=C(O)C(=O)C=C(O)C1=O [embelin]	-30.8
CC(C)(C)CC(C)(C)c1ccc(O)c(Cc2ccc(Cl)cc2Cl)c1	115
CC(C)/N=c1/cc2n(-c3ccc(Cl)cc3)c3ccccc3nc-2cc1Nc1ccc(Cl)cc1 [Clofazimine]	6.09
O=C(NCCO[N+](=O)[O-])c1cccnc1	-26.3
CN1CCN(c2ncc(-c3cc(Cl)cc(Cl)c3Cl)c(N)n2)CC1 [sipatrigine]	11.5
CN(C)CC/C=C1/c2ccccc2Sc2ccc(Cl)cc21	-9.91
Cc1ncsc1-c1ccc(CNC(=O)[C@@H]2C[C@@H](O)CN2C(=O)[C@@H](NC(=O)COCCOCCOc2ccc(-c3ccc4ncnc(Nc5ccc(OCc6cccc(F)c6)c(Cl)c5)c4c3)cc2)C(C)(C)C)cc1	6.76
CN(C)c1ccc(/C=C2\C(=O)Nc3ccccc32)cc1	-36.5
Nc1ncn([C@@H]2O[C@H](CO)C(O)C2O)c(=O)n1 (stereo not given in full) [Azacitidine]	-5.73
O=C(N/N=C/c1ccccc1O)c1ccccc1O	-40.4
NC(=O)C(c1ccccc1)(c1ccc(F)cc1)c1ccc(F)cc1 [Senicapoc]	-28.5
COc1cc(C(=O)NS(=O)(=O)c2ccccc2C)ccc1Cc1cn(C)c2ccc(NC(=O)OC3CCCC3)cc12 [Zafirlukast (Accolate)]	-6.19
CC(O)(C(=O)Nc1ccc(S(=O)(=O)c2ccccc2)cc1)C(F)(F)F (stereo not given)	-44.3
Cc1noc(C)c1-c1ccc(-c2cc(C(N)=O)c(NC(N)=O)s2)c(O[C@H]2CCNC2)c1	-26
NC(=O)NC(=O)Cc1ccccc1	-29.1
CCOC(=O)C1=C[C@]2(CC)CCCN3CCc4c(n1c1ccccc41)[C@@H]32	-26.3
COc1cccc2c1C(=O)c1c(O)c3c(c(O)c1C2=O)C[C@@](O)(C(=O)CO)C[C@@H]3O[C@H]1C[C@H](N)[C@@H](O)[C@H](C)O1 [Epirubicin Hydrochloride]	52.4
Nc1ccc(-c2ccc3ncc4ccc(=O)n(-c5cccc(C(F)(F)F)c5)c4c3c2)cn1 [torin-2]	66.5
COc1cc(N2CCC(N3CCN(C(=O)CNc4cccc5c4C(=O)N(C4CCC(=O)NC4=O)C5=O)CC3)CC2)ccc1Nc1ncc(Cl)c(Nc2ccccc2P(C)(C)=O)n1 (stereo not given)	111
C=C1/C(=C\C=C2/CCC[C@]3(C)[C@@H]([C@H](C)/C=C/C=C/C(O)(CC)CC)CC[C@@H]23)C[C@@H](O)C[C@@H]1O [Seocalcitol]	-23.4
C[C@@H]1CC2C3CCC4=CC(=O)C=C[C@]4(C)[C@@]3(F)[C@@H](O)C[C@]2(C)[C@H]1C(=O)CO (stereo not given in full)	19.4

system: HEK293FT dCK*-only; assay: relative growth in counter assay (no AraC = 100%, AraC + DMSO = 0%); higher = more growth rescue independent of IKZF1; settings: compound concentration: 5 uM; AraC concentration: 0.3 uM; overnight pretreatment + 4 days AraC
How it was run: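 HEK293FT cells carrying only an engineered kinase construct were plated at 300 per well (384-well) and given 5 μM compound 2 h later. Following overnight at 37 °C, a nucleoside suicide substrate (0.3 μM) plus medium was added for 4 days. Hoechst 33342-stained nuclei were imaged and counted on day 5, with 100% assigned to wells without suicide substrate and 0% to substrate plus vehicle on each plate.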

Structure (SMILES)	relative growth in counter assay [%]
CCCCCCCC[N+](C)(C)Cc1ccccc1 [benzyldimethyloctylammonium]	4.74
COC(=O)Nc1nc2cc(SC(C)C)ccc2[nH]1 [methiazole]	-32.7
CCOC(=O)Nc1ccc2c(c1)N(C(=O)CCN1CCOCC1)c1ccccc1S2 [moracizine]	-9.21
C=C1/C(=C/C=C2\CCC[C@]3(C)[C@@H]([C@H](C)/C=C/[C@@H](C)C(C)C)CC[C@@H]23)C[C@@H](O)C[C@@H]1O [Doxercalciferol (Hectorol)]	1.09
CCOC(=O)C1=C(C)NC(C)=C(C(=O)OC)C1c1cccc(Cl)c1Cl (stereo not given)	-9.69
Cc1ccc(S(=O)(=O)N/N=C/c2cc(Br)ccc2O)cc1	-14 ± 4.4
CO[C@H]1/C=C/O[C@@]2(C)Oc3c(C)c(O)c4c(O)c(c5c(c4c3C2=O)=NC2(CCN(CC(C)C)CC2)N=5)NC(=O)C(C)=CC=CC(C)[C@H](O)[C@@H](C)[C@@H](O)[C@@H](C)[C@H](OC(C)=O)[C@@H]1C (stereo not given in full) [Rifabutin]	3.92
CCOC(=O)c1ccc(N)cc1	-10.5
O=C(Nc1ccc(S(=O)(=O)Nc2ccccc2Cl)c(Cl)c1)c1ccccn1	1.67
Cc1ncsc1-c1ccc(CNC(=O)[C@@H]2C[C@@H](O)CN2C(=O)[C@@H](NC(=O)COCCCCOc2ccc(-c3ccc(N4C(=S)N(c5ccc(C#N)c(C(F)(F)F)c5)C(=O)C4(C)C)cc3)cc2)C(C)(C)C)cc1	72.3
COCCOC(=O)C1=C(C)NC(C)=C(C(=O)OC(C)C)C1c1cccc([N+](=O)[O-])c1 (stereo not given)	-11.4
C[n+]1c2cc(N)ccc2cc2ccc(N)cc21	-34.9
Nc1nc(N)c2nc(-c3ccccc3)c(N)nc2n1	-11
CN1CCCC(CC2c3ccccc3Sc3ccccc32)C1 (stereo not given) [metixene]	2.04
O=C(/C=C/c1ccc(O)c(O)c1)c1ccc(O)cc1O [Butein]	-27.3
O=C(CSc1nnc2c(n1)[nH]c1ccccc12)Nc1ccc(Cl)cn1	-5.82
CCCCCCCCCCCCCCCC[N+](C)(C)CCN(Cc1ccc(OC)cc1)c1ncccn1 [thonzonium bromide]	-31
CCCCCCCCCCCC1=C(O)C(=O)C=C(O)C1=O [embelin]	-6.94
CC(C)(C)CC(C)(C)c1ccc(O)c(Cc2ccc(Cl)cc2Cl)c1	-6.45

Structure (SMILES)	relative growth in counter assay [%]
CC(C)/N=c1/cc2n(-c3ccc(Cl)cc3)c3ccccc3nc-2cc1Nc1ccc(Cl)cc1 [Clofazimine]	3.02
O=C(NCCO[N+](=O)[O-])c1cccnc1	-5.9
CN1CCN(c2ncc(-c3cc(Cl)cc(Cl)c3Cl)c(N)n2)CC1 [sipatrigine]	5.22
CN(C)CC/C=C1/c2ccccc2Sc2ccc(Cl)cc21	11.5
Cc1ncsc1-c1ccc(CNC(=O)[C@@H]2C[C@@H](O)CN2C(=O)[C@@H](NC(=O)COCCOCCOc2ccc(-c3ccc4ncnc(Nc5ccc(OCc6cccc(F)c6)c(Cl)c5)c4c3)cc2)C(C)(C)C)cc1	49.6
CN(C)c1ccc(/C=C2\C(=O)Nc3ccccc32)cc1	-9.78
Nc1ncn([C@@H]2O[C@H](CO)C(O)C2O)c(=O)n1 (stereo not given in full) [Azacitidine]	4.37
O=C(N/N=C/c1ccccc1O)c1ccccc1O	0.05
NC(=O)C(c1ccccc1)(c1ccc(F)cc1)c1ccc(F)cc1 [Senicapoc]	2.14
COc1cc(C(=O)NS(=O)(=O)c2ccccc2C)ccc1Cc1cn(C)c2ccc(NC(=O)OC3CCCC3)cc12 [Zafirlukast (Accolate)]	0.38
CC(O)(C(=O)Nc1ccc(S(=O)(=O)c2ccccc2)cc1)C(F)(F)F (stereo not given)	-0.27
Cc1noc(C)c1-c1ccc(-c2cc(C(N)=O)c(NC(N)=O)s2)c(O[C@H]2CCNC2)c1	4.03
NC(=O)NC(=O)Cc1ccccc1	4.08
CCOC(=O)C1=C[C@]2(CC)CCCN3CCc4c(n1c1ccccc41)[C@@H]32	-0.08
COc1cccc2c1C(=O)c1c(O)c3c(c(O)c1C2=O)C[C@@](O)(C(=O)CO)C[C@@H]3O[C@H]1C[C@H](N)[C@@H](O)[C@H](C)O1 [Epirubicin Hydrochloride]	-34.5
Nc1ccc(-c2ccc3ncc4ccc(=O)n(-c5cccc(C(F)(F)F)c5)c4c3c2)cn1 [torin-2]	-34.6
COc1cc(N2CCC(N3CCN(C(=O)CNc4cccc5c4C(=O)N(C4CCC(=O)NC4=O)C5=O)CC3)CC2)ccc1Nc1ncc(Cl)c(Nc2ccccc2P(C)(C)=O)n1 (stereo not given)	-29.6
C=C1/C(=C\C=C2/CCC[C@]3(C)[C@@H]([C@H](C)/C=C/C=C/C(O)(CC)CC)CC[C@@H]23)C[C@@H](O)C[C@@H]1O [Seocalcitol]	14.2
C[C@@H]1CC2C3CCC4=CC(=O)C=C[C@]4(C)[C@@]3(F)[C@@H](O)C[C@]2(C)[C@H]1C(=O)CO (stereo not given in full)	-5.74
